In the supplement of paper PMC6607015:
Structures can show the parent of a compound that is named as a salt.

Assays:
Settings in all cases: compound concentration in added solution (µM; 5 µl added to 20 µl cells): 10; 18 h
A431 [1] = assay: LBPA endosome anti-LBPA integrated intensity (sum per cell), Z-score; higher = more LBPA staining
Summary of the method: (§1)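 After 18 h on 5 µl of 10 µM compound solution in duplicate 384-well imaging plates, HeLa MZ or A431 cells, seeded at 3,500 per well in 20 µl, were fixed with 4% PFA. They were then labelled with 6C4 anti-LBPA antibody, filipin, propidium iodide and CellTracker green, and four 20× fields were recorded per well. Integrated LBPA or filipin intensity per cell, whole-cell or within LBPA endosomes, came from MetaXpress segmentation and was normalised to Z-scores in AcuityXpress.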

HeLa MZ [2] = assay: as above
Summary of the method: as §1

A431 [3] = assay: whole-cell filipin (free cholesterol) integrated intensity, Z-score; higher = more cholesterol staining
Summary of the method: as §1

HeLa MZ [4] = assay: as above
Summary of the method: as §1

A431 [5] = assay: filipin (cholesterol) integrated intensity within LBPA endosomes, Z-score; higher = more cholesterol in LBPA endosomes
Summary of the method: as §1

HeLa MZ [6] = assay: as above
Summary of the method: as §1

Row | Compound | LBPA endosome anti-LBPA integrated intensity (z-score) (A431 [1]) | LBPA endosome anti-LBPA integrated intensity (z-score) (HeLa MZ [2]) | whole-cell filipin (z-score) (A431 [3]) | whole-cell filipin (z-score) (HeLa MZ [4]) | filipin (z-score) (A431 [5]) | filipin (z-score) (HeLa MZ [6])
1 | OCCOCCN1CCN(C2=Nc3ccccc3Sc3ccccc32)CC1 [Quetiapine] | -0.603 | 0.201 | -0.454 | -0.549 | -0.515 | -0.0994
2 | CCCc1nc(C)c2c(=O)nc(-c3cc(S(=O)(=O)N4CCN(CC)CC4)ccc3OCC)[nH]n12 [Vardenafil] | -0.314 | 1.35 | 0.127 | 0.375 | -0.156 | 0.224
3 | COCCCOc1ccnc(C[S+]([O-])c2nc3ccccc3[nH]2)c1C (centres undefined) [Rabeprazole Sodium salt] | -0.587 | -0.545 | 0.0453 | 1.99 | -0.44 | -0.189
4 | CC1(C)O[C@@H]2[C@@H](CO[C@@]3(COS(N)(=O)=O)OC(C)(C)O[C@@H]23)O1 [Topiramate] | -0.482 | -0.13 | -0.0917 | -0.317 | -0.419 | -0.514
5 | C[N+]1(C)CCC(OC(=O)C(O)(c2ccccc2)C2CCCC2)C1 (centres undefined) [Glycopyrrolate] | -0.432 | -0.329 | -0.296 | -0.075 | -0.498 | -0.443
6 | CC1(C)S[C@@H]2[C@H](NC(=O)[C@H](NC(=O)N3CCNC3=O)c3ccccc3)C(=O)N2[C@H]1C(=O)O [Azlocillin sodium salt] | -0.496 | -0.655 | -0.388 | -0.517 | -0.464 | -0.493
7 | c1ccc(C2CN3CCSC3=N2)cc1 (centres undefined) [Tetramisole hydrochloride] | -0.644 | 0.538 | -0.603 | -0.217 | -0.702 | -0.156
8 | CCN(CC)C(=O)Nc1ccc(OCC(O)CNC(C)(C)C)c(C(C)=O)c1 (centres undefined) [Celiprolol HCl] | 0.0633 | 0.456 | -0.229 | -0.152 | -0.388 | -0.405
9 | CC(=O)O[C@]1(C(C)=O)CC[C@H]2[C@@H]3C=C(C)C4=CC(=O)CC[C@@H]4[C@H]3CC[C@@]21C [Nomegestrol acetate] | 0.292 | 0.691 | 1.29 | 1.28 | 0.654 | 0.778
10 | Cc1c(Cl)cccc1Nc1ncccc1C(=O)O [Clonixin Lysinate] | -0.476 | -1.1 | -0.0028 | -0.353 | -0.486 | -0.62
11 | CC(C)(CO)C(O)C(=O)NCCCO (centres undefined) [Panthenol (D)] | -0.558 | -0.28 | -0.953 | -0.974 | -0.509 | -0.649
12 | CC(=O)O[C@]1(C(C)=O)CC[C@H]2[C@@H]3C=C(Cl)C4=CC(=O)CC[C@]4(C)[C@H]3CC[C@@]21C [Chlormadinone acetate] | 0.021 | 2.23 | 0.739 | 1.32 | 0.102 | 0.534
13 | Cc1cnc(NC(=O)C2=C(O)c3ccccc3S(=O)(=O)N2C)s1 [Meloxicam] | -0.49 | 0.298 | -0.567 | -0.195 | -0.477 | -0.459
14 | C=C1c2c(Cl)ccc(O)c2C(=O)C2=C(O)[C@]3(O)C(=O)C(C(N)=O)=C(O)[C@@H](N(C)C)[C@@H]3[C@@H](O)[C@H]12.O=C(O)c1cc(S(=O)(=O)O)ccc1O [Meclocycline sulfosalicylate] | -0.505 | -0.19 | -0.811 | -1.34 | -0.554 | -0.823
15 | CCCCC1C(=O)N(c2ccccc2)N(c2ccc(O)cc2)C1=O (centres undefined) [Oxyphenbutazone] | -0.518 | -0.9 | 0.131 | 0.127 | -0.41 | -0.527
16 | O=C1CN(/N=C/c2ccc(-c3ccc([N+](=O)[O-])cc3)o2)C(=O)N1 [Dantrolene sodium salt] | -0.554 | -0.147 | -1.1 | -0.944 | -0.655 | -0.686
17 | CCCc1ncc(C[n+]2ccccc2C)c(N)n1 [Amprolium hydrochloride] | -0.558 | -1.09 | -0.581 | -0.0131 | -0.483 | -0.419
18 | CN(C/C=C/c1ccccc1)Cc1cccc2ccccc12 [Naftifine hydrochloride] | -0.115 | -0.525 | 0.224 | -0.277 | -0.136 | -0.339
19 | CC(COc1ccccc1)NC(C)C(O)c1ccc(O)cc1 (centres undefined) [Isoxsuprine hydrochloride] | -0.187 | 0.869 | -0.214 | -0.465 | -0.444 | -0.378
20 | CC#C[C@]1(O)CC[C@H]2[C@@H]3CCC4=CC(=O)CCC4=C3[C@@H](c3ccc(N(C)C)cc3)C[C@@]21C [Mifepristone] | -0.423 | 0.259 | -0.703 | -0.6 | -0.386 | -0.393
21 | C[C@]12CCC(=O)C=C1CC[C@@H]1[C@@H]2C(=O)C[C@@]2(C)[C@H]1CC[C@]2(O)C(=O)CO [Cortisone] | -0.412 | 0.126 | -0.734 | -0.61 | -0.464 | -0.486
22 | CCN(CC)CCNC(=O)COc1ccc(OC)cc1 [Mefexamide hydrochloride] | -0.352 | 0.346 | -0.627 | -0.811 | -0.519 | -0.36
23 | CCOC(=O)NNc1nncc2ccccc12 [Todralazine hydrochloride] | -0.642 | -1.72 | -0.897 | -0.795 | -0.572 | -0.622
24 | CNCC(O)c1ccc(OC(=O)C(C)(C)C)c(OC(=O)C(C)(C)C)c1 (centres undefined) [Dipivefrin hydrochloride] | 0.303 | -0.643 | 1.75 | 0.0389 | 0.224 | 0.0222
